This is an account of results in PubChem BioAssay (NCI).

SMILES strings stand for the structures. About 83,000 compounds went through this panel and 20% of them were active in at least one assay; those are over-represented in the sample as a whole.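 How to read the values: 0–100, growth inhibition (40 = 60% inhibited); 0, no net growth; -100 to 0, cell death (-40 = 40% of starting cells died; -100 = all dead).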 Values without a mark were called inactive. Calls of active or inactive are those of the source. Rule for the calls: active = growth percent below 10; inactive = the rest.

Common to all, as to experiment: NCI-60 one-dose screen, 48 h (100 = growth as untreated, 0 = no growth, -100 = all killed)
Common to all, as to conditions: 10 µM unless noted

Test [1] relates to HCT-15 colon.
The subject of test [2] is HT29 colon.
Test [3] has as its system SNB-75 CNS.
Test [4] relates to SNB-19 CNS.
In test [5] the test system is U251 CNS.
The test system of test [6] is PC-3 prostate.
Test [7] has as its system SK-MEL-5 melanoma.
Test [8] deals with UACC-62 melanoma.
Test [9] relates to LOX IMVI melanoma.
The test system of test [10] is SK-MEL-28 melanoma.

Take `CCOC(=O)[C@@H](C)C[C@H](Cc1ccccc1)NC(=O)c1csc([C@@H](C[C@H](C(C)C)N(C)C(=O)[C@@H](NC(=O)[C@H]2CCCCN2C)C(C)(C)C)OC(C)=O)n1`: the growth in [1] is 7.37% (active); in test [2], 0.339% (active); in test [3], 11.9%; in test [4], 24%; in [5] it was 14.7%; in test [6], 21.1%. The growth was -46.2% (active) in test [7], 27% in test [8], 10.1% in test [9] and 51.2% in test [10].
On to `COC(=O)[C@@H](C)C[C@H](Cc1ccccc1)NC(=O)c1csc([C@@H](C[C@H](C(C)C)N(C)C(=O)C2(NC(=O)[C@H]3CCCCN3C)CCC2)OC(C)=O)n1`, for which the growth in test [1] was 17.1%; in [2] it was 5.81% (active); in [3], 28.5%; in test [4], 73.2%; in [5] it was 6.93% (active); in test [6], 19.4%. The growth in [7] is -43.7% (active); in [8] it was 40%; in test [9] it was 12.7%; in test [10], 57%.
For the compound `COc1ccc(O)c(CNC(=O)CN2CCCC2=O)c1`, the growth in [1] was 103%; in test [2], 104%; in test [3], 81.3%; in test [4], 103%; in [5] it was 103%; in [6], 92.1%. Also, the growth was 107% in test [7], 96.6% in test [8], 99.4% in test [9] and 99.4% in test [10].
For `C=CC12CCN(CC1)C(C(O)c1ccnc3ccc(OC)cc13)C2` (stereo not given), the growth in test [1] is 66.1%; in [2], 11.9%; in test [3], 52.7%; in [4], 98.5%; in test [5], 80.6%; in test [6] it was 66%. Moreover, the growth in test [7] was 53.1%; in test [8], 92.8%; in test [9], 89%; in test [10] it was 85.1%.
For `C[C@]12CCc3nc(Nc4ccccc4F)sc3C1=CC[C@@H]1[C@@H]2CC[C@]2(C)C(=O)CC[C@@H]12`, the growth in [1] is 29.3%; in [2] it was 19.1%; in [3] it was 87.3%; in [4], 85.1%; in test [5], 54.3%; in test [6] it was 54.9%. Further, the growth in [7] is 81.9%; in [8], 85.8%; in [9], 14.5%; in test [10], 77%.
Consider `Fc1c[c-]c(-c2ccccn2)c(F)c1.[CH3-].[Pt+2].c1ccc([PH+](c2ccccc2)c2ccccn2)cc1`, for which the growth is -36.7% (active) in test [1]; -13% (active) in test [2]; -5.13% (active) in test [3]; 26% in test [4]; 6.42% (active) in test [5]; 15.4% in test [6]. The growth in test [7] is -75.3% (active); in [8], -30.5% (active); in [9] it was -95.3% (active); in [10] it was -21.9% (active).
In the case of `CCC1CN1CCCCN1CC1CC` (stereo not given), the growth in test [1] is 88.5%; in test [2], 98.2%; in test [3], 81.7%; in [4] it was 99.3%; in [5], 99%; in [6] it was 98.5%. Moreover, the growth was 99.5% in [7], 97.2% in [8], 97.7% in [9] and 90% in test [10].
`CN1C(=O)C23CC4(C56CC78SSC(CO)(C(=O)N7C5Nc5ccccc56)N(C)C8=O)c5ccccc5NC4N2C(=O)C1(CO)SS3` (stereo not given): the growth is -82.3% (active) in test [1]; -77.3% (active) in test [2]; -100% (active) in [3]; -98.3% (active) in test [4]; -100% (active) in test [5]; -99.5% (active) in test [6]. Also, the growth is -95% (active) in [7], -95.6% (active) in [8], -93.6% (active) in [9] and -90.6% (active) in [10].
With `CC(C)=CCc1c(O)c(C(=O)CC(C)C)c(O)c2c(-c3ccccc3)cc(=O)oc12`, the growth in test [1] is 30.3%; in [2], 66.5%; in [3] it was 81.3%; in test [4] it was 42.1%; in [5], 41.3%; in [6], 19.6%. Also, the growth was -41.3% (active) in test [7], 12.2% in test [8], 68.2% in [9] and 39.2% in test [10].
Turning to `CC1(C)N=C(N)N=C(N)N1c1cccc(CCCCc2ccc(Cl)c(S(=O)(=O)F)c2)c1`, the growth was 66.6% in test [1]; 12.5% in test [2]; 62.2% in test [3]; 45.9% in [4]; 35.3% in test [5]; 24.1% in [6]. Further, the growth in [7] was 16.4%; in [8], 15.3%; in test [9] it was 16.5%; in [10] it was 70.2%.
Take `Oc1c(CCl)cc(Cl)cc1CCl`: the growth in test [1] was 109%; in test [2] it was 104%; in test [3], 95.8%; in [4], 107%; in test [5], 110%; in test [6] it was 93.9%. Moreover, the growth in [7] was 104%; in [8] it was 116%; in test [9], 93.8%; in test [10] it was 126%.
In the case of `CCCC(=O)O[C@@H]1C[C@H]2C[C@@H](O[C@@H]3O[C@@H](C)[C@@H](O)[C@@H](O)[C@H]3OC)C[C@@H](C[C@@H](C)/C=C/C=C\C[C@@H]3O[C@@H](C[C@@H]3C)[C@@H](O)C[C@H]3C[C@@]1(O)C(=O)O3)O2`, the growth was 54.3% in test [1]; 60% in test [2]; 55.4% in test [3]; 52.4% in test [4]; 35.6% in [5]; 33% in test [6]. Also, the growth in test [7] was 19.5%; in test [8], 62.5%; in test [9], 62.5%; in test [10] it was 71.5%.
